Measured values published in PubChem BioAssay (Tox21).
Inconclusive results are not listed. Calls of active or inactive are those of the source. The call rests on the fitted dose curve; in most records, active means well fitted curve in the direction sought with a large enough effect in the repeat runs; inconclusive means weak or mixed curves; inactive means no such curve, though single readings can be large; an effect the other way counts as inactive or inconclusive.

test system: not listed separately; test: qHTS assay to identify aromatase inhibitors - cell viability counter screen (AID 743084); settings: MCF-7 aro ERE viability, CellTiter-Fluor, 24 h; series mostly up to 70.3 µM; activity change, negative = cytotoxicity: at the top concentration;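 further: cells stimulated with testosterone during compound exposure; nearly all actives have a fitted effect of over 55% in size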
On the % scale 0 is the no-effect control and ±100 the full control effect.

| Structure (SMILES) | activity change, negative = cytotoxicity |
| --- | --- |
| O=C1[C@H](CC[C@H](O)c2ccc(F)cc2)[C@@H](c2ccc(O)cc2)N1c1ccc(F)cc1 | -15.2% (inactive) |
| CCOc1ccc2[nH]cc(C(=O)NCc3ccccc3)c(=O)c2n1 | -3.46% (inactive) |
| Oc1ccc(Sc2ccc(O)cc2)cc1 | -11.8% (inactive) |
| N#Cc1cc2ccccc2c2ccccc12 | -0.363% [at 95 µM] (inactive) |
| CCN(CC)C(C)CN1c2ccccc2Sc2ccccc21 (stereo not drawn) | -1.97% [at 32.5 µM] (inactive) |
| Cc1ccc2c(ccc3ccccc32)c1 | -0.85% [at 95 µM] (inactive) |
| CN1CCC(OC(c2ccccc2)c2ccccc2)CC1 | 0.784% [at 32.5 µM] (inactive) |
| O=C(Cl)c1c(Cl)cccc1Cl | 3.12% [at 95 µM] (inactive) |
| CNCC[C@@H](Oc1ccccc1C)c1ccccc1 | 5.95% (inactive) |
| COc1ccc(C(C)=O)cc1 | 5.36% [at 95 µM] (inactive) |
| CCCCCCCC/C=C\CCCCCCCC(N)=O | 3.18% (inactive) |
| O=C1CCCCCO1 | 14.6% [at 95 µM] (inactive) |
| CCCCC(CC)COCCCN (stereo not drawn) | -5.13% (inactive) |
| Oc1ccc(O)c2c(O)cccc12 | -27.1% (inactive) |
| CC1(C)CCC(C)(C)c2cc(NC(=O)c3ccc(C(=O)O)cc3)ccc21 | -10.7% (inactive) |
| CC(=O)c1c(C)c([N+](=O)[O-])c(C(C)(C)C)c([N+](=O)[O-])c1C | 10.5% (inactive) |
| CC(=O)O[C@H]1C[C@@H]2CC[C@@H]3[C@H](CC[C@@]4(C)[C@H]3C[C@H]([N+]3(C)CCCCC3)[C@@H]4OC(C)=O)[C@@]2(C)C[C@@H]1N1CCCCC1 | 2.31% (inactive) |
| CN(C)CC[C@@H](c1ccc(Br)cc1)c1ccccn1 | -1.97% (inactive) |
| CC(C)NCC(O)c1cc(O)cc(O)c1 (stereo not drawn) | 10.7% (inactive) |
| CCN1CCC[C@H]1CNC(=O)c1c(OC)ccc(Br)c1OC | 4.33% (inactive) |
| CCCC(=O)OCC | 4.18% (inactive) |
| Cc1cc(CC(=O)O)c(C)n1-c1ccc(Cl)cc1 | -0.868% (inactive) |
| COc1ccc2[nH]c(S(=O)Cc3ncc(C)c(OC)c3C)nc2n1 (stereo not drawn) | -4.86% (inactive) |
| CC(C)(C)c1ccc(S)cc1 | 12.8% (inactive) |
| CCN(CC)CCOc1ccc2c(c1)C(=O)c1cc(OCCN(CC)CC)ccc1-2 | -10.6% (inactive) |
| CC(C)(C)c1cc(CO)cc(C(C)(C)C)c1O | -25.1% [at 95 µM] (inactive) |
| CC(C)CC=O | -2.37% (inactive) |
| O=S(=O)(O)c1ccc(O)c2ncccc12 | 23.8% (inactive) |

molecular target: Aryl hydrocarbon receptor (Homo sapiens) (UniProt P35869); test: qHTS assay to identify small molecule that activate the aryl hydrocarbon receptor (AhR) signaling pathway (AID 743085); settings: HepG2 AhR-luc (HG2L7.5c1), luciferase, 24 h; series mostly up to 70.3 µM; activation: at the top concentration; further: nearly all actives have a fitted effect of over 15% in size; further: potency means the concentration at half of the fitted maximal effect;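 on activation: HG2L7.5c1 human HepG2 liver cells with stably integrated DRE-driven firefly reporter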
Sequence (P35869 whole entry, looked up): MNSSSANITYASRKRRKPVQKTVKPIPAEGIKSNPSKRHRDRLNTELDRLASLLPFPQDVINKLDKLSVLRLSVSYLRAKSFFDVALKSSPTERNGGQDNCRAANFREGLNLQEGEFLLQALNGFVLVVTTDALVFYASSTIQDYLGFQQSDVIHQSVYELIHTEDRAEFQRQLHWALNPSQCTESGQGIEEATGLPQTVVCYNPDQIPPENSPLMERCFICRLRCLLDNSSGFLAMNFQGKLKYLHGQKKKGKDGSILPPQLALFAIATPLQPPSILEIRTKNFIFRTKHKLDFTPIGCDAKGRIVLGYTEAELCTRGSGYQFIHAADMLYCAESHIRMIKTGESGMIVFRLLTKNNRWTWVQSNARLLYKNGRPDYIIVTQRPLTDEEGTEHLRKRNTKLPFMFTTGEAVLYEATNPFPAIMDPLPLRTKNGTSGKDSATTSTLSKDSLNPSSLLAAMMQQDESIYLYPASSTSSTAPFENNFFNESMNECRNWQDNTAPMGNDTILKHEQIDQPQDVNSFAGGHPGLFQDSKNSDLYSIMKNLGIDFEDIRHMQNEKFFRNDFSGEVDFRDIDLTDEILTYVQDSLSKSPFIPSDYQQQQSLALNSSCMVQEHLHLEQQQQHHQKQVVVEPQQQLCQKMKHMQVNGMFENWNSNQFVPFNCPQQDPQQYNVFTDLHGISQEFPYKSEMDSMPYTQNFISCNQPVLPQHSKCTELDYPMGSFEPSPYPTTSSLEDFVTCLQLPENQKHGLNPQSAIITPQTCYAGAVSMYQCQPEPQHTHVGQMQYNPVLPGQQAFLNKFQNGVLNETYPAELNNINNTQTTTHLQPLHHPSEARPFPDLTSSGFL
Method in brief: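 Compounds were tested in HepG2 hepatocellular carcinoma cells harbouring a stably integrated luciferase gene under control of 20 DREs. Increased reporter signal after 24 h treatment at 37C was taken as AhR activation.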

| Structure (SMILES) | Potency | activation |
| --- | --- | --- |
| N#Cc1cc2ccccc2c2ccccc12 | 61.4 µM (active) | – |
| CCN(CC)C(C)CN1c2ccccc2Sc2ccccc21 (stereo not drawn) | – | 1.13% [at 32.5 µM] (inactive) |
| Cc1ccc2c(ccc3ccccc32)c1 | – | 2.22% [at 95 µM] (inactive) |
| O=C(Cl)c1c(Cl)cccc1Cl | – | -1.38% [at 95 µM] (inactive) |
| CNCC[C@@H](Oc1ccccc1C)c1ccccc1 | – | -0.353% (inactive) |
| O=C1CCCCCO1 | – | -1.45% [at 95 µM] (inactive) |
| CCCCC(CC)COCCCN (stereo not drawn) | – | -0.272% (inactive) |
| COC(Cc1ccccc1)OC | – | 0.527% (inactive) |
| O=[N+]([O-])c1cc[n+]([O-])cc1 | – | -0.114% (inactive) |
| Oc1ccc(O)c2c(O)cccc12 | 12.1 µM (active) | – |
| CC(=O)c1c(C)c([N+](=O)[O-])c(C(C)(C)C)c([N+](=O)[O-])c1C | – | -0.51% (inactive) |
| CC(=O)O[C@H]1C[C@@H]2CC[C@@H]3[C@H](CC[C@@]4(C)[C@H]3C[C@H]([N+]3(C)CCCCC3)[C@@H]4OC(C)=O)[C@@]2(C)C[C@@H]1N1CCCCC1 | – | -2.69% (inactive) |
| CN(C)CC[C@@H](c1ccc(Br)cc1)c1ccccn1 | – | -0.411% (inactive) |
| CC(C)NCC(O)c1cc(O)cc(O)c1 (stereo not drawn) | – | -1.87% (inactive) |
| CCN1CCC[C@H]1CNC(=O)c1c(OC)ccc(Br)c1OC | – | 2.17% (inactive) |
| CCCC(=O)OCC | – | -0.302% (inactive) |
| CC(C)(C)c1ccc(S)cc1 | – | -1.08% (inactive) |
| CC(C)(C)c1cc(CO)cc(C(C)(C)C)c1O | – | -2.46% [at 95 µM] (inactive) |
| CC(C)CC=O | – | 2.67% (inactive) |
| O=S(=O)(O)c1ccc(O)c2ncccc12 | – | -0.357% (inactive) |
